# In the library only some 3.5% were active in any assay of this set; here they are far more common.
# FBW7 act: FBW7 E3 ligase activators, primary screen, biochemical, AlphaScreen, human | AlphaScreen FBW7–phospho-cyclin E peptide binding, activator screen | normalized activity (activation), % at 26.1 µM | 650,000 tested, 0.13% active; in the data active = normalized activity above about 1.9%;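 note: purified mutant Fbw7 with reduced substrate affinity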
# Target sequence (Q969H0 whole entry, looked up): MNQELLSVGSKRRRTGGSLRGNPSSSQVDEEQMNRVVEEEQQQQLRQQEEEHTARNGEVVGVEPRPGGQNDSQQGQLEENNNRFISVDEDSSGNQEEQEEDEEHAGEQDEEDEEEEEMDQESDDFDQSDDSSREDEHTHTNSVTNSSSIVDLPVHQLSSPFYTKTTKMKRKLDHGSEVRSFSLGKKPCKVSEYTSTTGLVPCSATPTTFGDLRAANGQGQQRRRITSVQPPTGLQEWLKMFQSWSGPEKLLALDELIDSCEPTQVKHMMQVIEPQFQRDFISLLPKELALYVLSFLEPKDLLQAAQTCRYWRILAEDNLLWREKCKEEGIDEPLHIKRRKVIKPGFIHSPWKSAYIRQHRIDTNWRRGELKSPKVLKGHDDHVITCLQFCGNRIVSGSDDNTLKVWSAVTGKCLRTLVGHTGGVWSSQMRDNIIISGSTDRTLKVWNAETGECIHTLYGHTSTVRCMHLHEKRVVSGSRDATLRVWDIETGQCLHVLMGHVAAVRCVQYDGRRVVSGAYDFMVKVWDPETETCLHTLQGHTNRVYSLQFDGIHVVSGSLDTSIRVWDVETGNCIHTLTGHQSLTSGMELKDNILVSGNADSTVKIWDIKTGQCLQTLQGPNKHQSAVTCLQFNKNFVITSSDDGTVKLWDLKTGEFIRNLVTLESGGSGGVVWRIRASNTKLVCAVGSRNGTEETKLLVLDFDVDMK
# MITF inh: MITF inhibitors, primary screen, biochemical, AlphaScreen, human; Microphthalmia-associated transcription factor (Homo sapiens), O75030; AlphaScreen MITF homodimerization, bead proximity signal; inhibition, % at 2.6 µM; 650,000 tested, 0.91% active; AID 1259374, 2018; in the data active = inhibition above about 50%;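 note: 0% = vehicle wells with protein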
# TEAD-YAP inh: TEAD-YAP interaction inhibition, primary screen, TEAD-YAP interaction inhibitor project, luminescence, HEK-TIYL cells; 640,000 tested, 1.4% active; AID 1259422, 2018; inhibition, % at 9.12 µM; TEAD-Gal4/YAP UAS-luciferase luminescence; in the data active = inhibition above about 32%;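 note: 0% = median of test compound wells and 100% = reference inhibitor wells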
# GPR151 ag: activators of human GPR151, primary screen, cell-based, PathHunter beta-arrestin, luminescence. PathHunter beta-arrestin GPR151 cells. activation, % at 11.2 µM. 650,000 tested, 1% active; in the data active = activation above about 4.9%;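 note: 0% = median of compound wells and 100% = cells with positive control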
# * = called active by the depositor.
SMILES,FBW7 act,MITF inh,TEAD-YAP inh,GPR151 ag
c1ccc(-c2nc(NC3CC3)cc(-c3cccnc3)n2)nc1,0.3,-152.4,43.6*,0.9
Cc1ccc(OCC(=O)N/N=C\c2cccc(Br)c2)c([N+](=O)[O-])c1,0.1,6.3,13.4,0.9
CCOC(=O)N1CCC(n2c(SCC(=O)Nc3cccc(OC)c3)nc3ccccc3c2=O)CC1,-0.1,-5.3,0.8,-0.6
CCN(CC)c1ccc2cc(/C(N)=N/NC(C)=O)c(=O)oc2c1,0.2,-5.6,41.3*,-1.1
OC[C@@H]1CCCN1c1ccnc2c(-c3ccc(O)cc3)cnn12,-0.8,-10.7,94.8*,-0.5
CCC(=O)Nc1ccc(S(=O)(=O)N2c3ccccc3CC2C)cc1 (stereo unspecified),-0.1,-8.1,6.7,1.2
COCC(=O)NCC1CCC2(CCN(Cc3ccc(N(C)c4ccccc4)cc3)CC2)O1 (stereo unspecified),-0.2,4.3,3.5,1.0
Oc1ccccc1N=Nc1ccccc1O,-0.4,71.6*,72.7*,0.0
N#CC(C#N)=C(N)/C(C#N)=C/c1ccc(-c2cc(C(=O)O)cc(C(=O)O)c2)o1,-0.6,62.6*,1.8,-0.9
Cc1ccc(C(=O)N/N=C\c2cccc(OC(=O)c3ccco3)c2)cn1,2.2*,-9.3,1.2,1.7
COc1ccccc1NC(=O)c1c(Cl)nc(Cl)c(Cl)c1Cl,0.5,8.1,63.5*,1.5
CC(C)(C)NCCOc1ccc(C(C)(C)C)cc1,0.1,42.6,1.9,-0.7
COc1ccc(NC(=S)c2ccccn2)cc1,-0.2,1.6,60.5*,-10.7
O=C(CCNc1c(N2CCCC2)c(=O)c1=O)Nc1ccc(F)c(Cl)c1,0.0,-1.1,10.9,2.3
O=c1[nH]cccc1-c1nc2ccc(Cl)cc2s1,-0.1,-3.6,78.2*,-2.3
Cc1cc(C(F)(F)F)c(C#N)c(SCc2nnc(-c3ccccc3)o2)n1,-0.2,-0.3,41.1*,-1.5
COc1ccccc1NC1=C/C(=N/S(=O)(=O)c2cccs2)c2ccccc2C1=O,-0.6,53.7*,-11.8,-0.3
O=C(Nc1ncc([N+](=O)[O-])s1)c1cccnc1,-0.1,3.1,-24.0,-11.3
Cc1ccc(N(CC(=O)NCCc2ccccc2)C(=O)CCC(=O)Nc2ccccn2)cc1,0.1,12.8,19.0,-1.0
O=C(O)CC1S/C(=N/N=C/c2ccc(-c3ccc(Cl)cc3)o2)NC1=O (stereo unspecified),-0.1,6.2,-13.9,0.7
COc1cccc(CC2(CO)CCCN(Cc3c(C)nc4sccn34)C2)c1 (stereo unspecified),0.0,22.1,41.2*,0.3
Cc1ccnc(N2CCC(C(=O)Nc3ccccc3Br)CC2)n1,2.1*,21.7,8.9,-1.0
O=c1c(-c2ccc(Cl)cc2)c(N2CCN(c3ccccc3F)CC2)c1=O,0.3,17.2,41.6*,1.5
CCCOc1ccccc1C1CC(=O)NC2=C1C(=O)CCC2 (stereo unspecified),0.0,-9.2,50.2*,-1.1
CCCc1cc(N2CCN(c3ccc(OC)cc3)CC2)n2cnnc2n1,-0.1,-4.9,42.1*,-0.3
SMILES,FBW7 act,MITF inh,TEAD-YAP inh,GPR151 ag
O=C(N/N=C/c1cc(Br)c(Br)s1)c1ccncc1,-0.6,1.5,14.7,-0.2
Cc1cccc(C)c1OCC(=O)N/N=C/c1cn(C)c2ccccc12,0.0,0.5,50.9*,0.7
Cc1ccc2nc(NCc3ccccn3)c3nncn3c2c1,0.0,6.7,-10.4,-0.7
CCOC(=O)c1cnc2ccc(OCC)cc2c1Nc1ccc2c(c1)OCO2,-0.1,7.9,-5.0,1.4
CSc1nc(N)nc(SCC(=O)Nc2ccc(C)cc2)c1C#N,0.2,3.8,-1.2,-0.1
Cc1ccc(-c2cnn(-c3ccc(C(=O)O)cc3)c2)cc1,-0.2,-1.5,42.4*,-11.3
COc1ccc(CCNC(=O)c2cnc(Nc3ccc(N4CCOCC4)cc3)s2)cc1,0.2,-1.4,-12.8,2.6
O=C(CN1CCC(NC(=O)c2ccc(F)cc2)CC1)Nc1ccc2c(c1)OCCO2,0.0,3.2,-3.1,-1.0
COc1cc(OC)cc(C(=O)NC2CCCCCC2)c1,0.8,-0.3,-3.7,0.6
CCOC(=O)C(=O)Nc1nnc(C(C)C)s1,-0.1,29.6,8.3,1.6
CCOc1ccc(/C=N/NC(=O)c2ccoc2C)cc1,-0.1,11.4,37.8*,-9.2
COc1ccc2c(C)cc(=O)oc2c1C(C)=O,0.0,8.2,10.8,-0.4
CN1CCN(C(=O)c2ccc(-c3nc(NCc4nc5ccccc5[nH]4)c4ncn(-c5ccccc5)c4n3)cc2)CC1,0.0,9.3,12.5,0.5
Cc1cccc(/C=N/Nc2nncc3ccccc23)c1,-0.2,-5.7,67.2*,-5.9
CCCS(=O)(=O)N1CCN(Cc2ccccc2[N+](=O)[O-])CC1,-0.1,40.8,-10.0,1.4
O=C(c1ccc2cncc(-c3ccccc3)c2n1)N1CCOCC1,-0.4,16.9,36.2*,-2.5
O=S1(=O)C=CC(Nc2cccc3ccccc23)C1 (stereo unspecified),-0.1,-8.3,32.7*,-1.3
O=C(N=C1N=C2C=CC(I)=CN2Cc2ccccc21)C1CCCCC1,0.4,5.2,-44.2,1.6
O=C(CN1C(=O)S/C(=C/c2ccccc2)C1=O)Nc1ccc(O)cc1,0.0,2.6,2.8,0.1
Cc1ccc(S(=O)(=O)Nc2ccc3c(c2)N(C(=O)c2cccs2)CCC3)cc1,-0.1,24.5,49.6*,-0.3
CC(=O)Nc1ccnn1C1CCN(Cc2cnc(-c3ccccc3)s2)CC1,-0.1,-1.0,67.1*,-4.8
O=C1CCCN1CCCNc1cc(Cl)ncn1,0.1,8.9,5.2,0.0
OCc1ccc(-c2cnc3ccc(NCc4ccc5c(c4)OCO5)nn23)cc1,0.7,11.4,57.7*,-1.0
CC(C)c1ccc2oc(-c3ccc(N)cc3O)nc2c1,-0.1,-3.2,86.8*,-0.9
COc1cc(C(=O)Nc2ccc3oc(-c4ccc(Cl)c(Cl)c4)nc3c2)cc(OC)c1OC,0.1,-11.3,-10.1,0.0
SMILES,FBW7 act,MITF inh,TEAD-YAP inh,GPR151 ag
CCOc1cccc(/C=N/NC(=O)c2[nH]nc(-c3ccccc3)c2C)c1O,0.1,12.6,48.2*,-1.1
O=C(O)c1cccc(COc2ccc(CO)cc2Br)c1,0.1,7.0,84.5*,-12.6
O=C(Nc1ccccc1F)c1ccc(S(=O)(=O)N2CCc3ccccc3C2)cc1,-0.1,9.4,40.3*,1.9
Cc1ccc(-c2ccccc2)n1-c1ccc(O)c(C(=O)O)c1,-0.2,77.5*,-0.1,-0.9
Nc1ncnc2c1ncn2C1OC(CO)C(F)C1O (stereo unspecified),0.0,9.4,-4.3,-0.7
CC1(C)C2CCC1(CS(=O)(=O)Nc1nc3c(ccc4ccccc43)s1)C(=O)C2 (stereo unspecified),0.0,0.2,-12.1,0.4
c1ccc(CNc2nc(Nc3ncccn3)nc3c2ncn3C2CCCCC2)cc1,0.0,7.3,7.6,2.7
CC1=CC2=NC(=O)/C(=C\c3cn(Cc4ccccc4)c4ccccc34)C(=N)N2O1,-0.2,-1.1,-10.8,-2.5
O=C1CN(Cc2ccccc2)c2ccccc2N1,-0.1,6.8,95.6*,-1.5
O=C(O)Cc1ccc(Nc2nccc(-c3ccccc3)n2)cc1,0.0,17.4,52.6*,0.2
Cn1c(SCC(=O)Nc2ccc(S(N)(=O)=O)cc2)nnc1-c1ccccn1,-0.3,7.9,3.4,0.6

# From PubChem
